# System: MILI (PIWIL2) piRISC loaded with L1MC piRNA (26 nt)
# Assay: pre-steady-state target cleavage rate (min^-1); guide: L1MC piRNA 5'p-UAACUAAAUACUAUGCAAGCUGUAGG; MIWI and MILI are mouse PIWI proteins and EfPiwi is from a freshwater sponge; tags in brackets are library labels; higher = faster piRNA-guided slicing of the target
# Settings: auxiliary factor: none (no GTSF1)
# Method in brief: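 Using HEPES–potassium acetate buffer at 33 °C, 1 nM active affinity-purified piRISC with a single synthetic guide was mixed with 0.1 nM transcribed, DNA-blocked target RNA library for 0–8 or 0–960 min, with or without 500 nM GTSF1 partner protein. Uncleaved targets were sequenced and normalised to depth and to weakly complementary targets, and three trials were pooled with k3 capped at 0.0001 min^-1. A burst-and-steady-state fit gave the pre-steady-state cleavage rate.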
row,Sequence,pre-steady-state target cleavage rate
1,UCCUGGAUGUCGAACCAUAGUAUUUUGUAA,< 0.0001
2,UCCUGGAUGUCGAACCAUACUAUUAAGUUA,< 0.0001
3,UCCUGGAUGUCGAACGUAUCUAAUUUAGUUA,< 0.0001
4,UCCUGGAUGUCGAACCAUAGUAUUUAGUGUA,< 0.0001
5,UCCUGGAUCAGCUUGGAUAGUAUUUUCAAA,< 0.0001

# Reference: the supplement of paper PMC10338343
